High-throughput results: PubChem BioAssay, several laboratories
This is a sample that favours compounds with a hit; in the whole collection about 1.5% have one here.
eLon inh: inhibitors of E. coli Lon protease, primary screen, biochemical, fluorescence polarization; P0A9M0; purified E. coli Lon protease; inhibition, % at 7.94 µM; 360,000 compounds, 0.42% hits; AID 602123, 2011; in the data active means inhibition above about 13%, passing the limit was not always enough;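 further: 0% = enzyme with probe and DMSO and 100% = no enzyme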
GLD-1 TGE inh: GLD-1/TGE RNA complex disruptors, primary screen, biochemical, fluorescence polarization | Female germline-specific tumor suppressor gld-1 (Caenorhabditis elegans), Q17339 | purified GLD-1 + fluorescein TGE RNA | inhibition, % at 5.96 µM | 320,000 compounds, 0.44% hits;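 active means percent inhibition above a per-plate cutoff, the plate mean of test compounds plus 3 SD, cut at about 30% in these data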;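 further: 0% = DMSO wells with GLD-1 and probe and 100% = wells lacking GLD-1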
MEX-5 binding: MEX-5 zinc finger RNA-binding disruptors – biochemical, C. elegans, fluorescence polarization, MLPCN library, primary screen; Zinc finger protein mex-5 (Caenorhabditis elegans), Q9XUB2; MEX-5/FITC-TCR2 RNA binding; active compounds read low; activity score (negative = inhibition of binding), % at 10 µM; 300,000 compounds, 0.38% hits; AID 1832, 2009;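 active means inhibition past about -25% in most replicates, and total fluorescence under double the plate's negative control median, limit read from the data; inconclusive means replicates evenly split on the limit, or fluorescence at least double controls; inactive means too little inhibition in most replicates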;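 further: 0% = DMSO and -100% = 5 µM competing unlabeled TCR2 RNA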
MCL1 BIM primary: inhibitors of MCL1 binding to BIM-BH3, primary screen, biochemical, fluorescence polarization; GST-MCL1 / FITC-Bim-BH3 fluorescence polarization; inhibition, % at 10.9 µM; 320,000 compounds, 0.68% hits;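 active means inhibition above the mean inhibition of all tested compounds plus 3 SD, set per campaign, cut at about 40% in these data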;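 further: 0% = DMSO wells and 100% = unlabeled Bim-BH3 peptide control; higher means more loss of mP so more displacement of Bim peptide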
EBV gp42 inh: Epstein-Barr virus gp42 inhibitors, primary screen, biochemical, uHTS, fluorescence polarization | Glycoprotein 42 (Epstein-Barr virus (strain AG876)), Q1HVG2 | Fluorescence polarization binding assay, mP read-out | inhibition, % (tested at 21.74 µM) | 220,000 compounds, 0.42% hits; in the data active means inhibition above about 50%
BCLXL inh: inhibitors of human Bcl-xL, primary screen, biochemical, fluorescence polarization, HTS; GST-Bcl-xL / FITC-Bim BH3 peptide fluorescence polarization; inhibition, % at 10.9 µM; 320,000 compounds, 0.7% hits;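 active means inhibition above the mean of all tested compounds plus 3 SD, cutoff set per campaign, cut at about 30% in these data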;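 further: 0% = DMSO wells and 100% = unlabeled Bim-BH3 peptide competitor; inhibitors lower millipolarization by displacing the labeled peptide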
Numbers without * were called inactive; u = inconclusive; x = no result shown.

SMILES	eLon inh	GLD-1 TGE inh	MEX-5 binding	MCL1 BIM primary	EBV gp42 inh	BCLXL inh
CC(C)NC(=O)Cn1cc(C(=O)C(=O)N2CCOCC2)c2ccccc21	-29	5	0	8	x	4
O=C1C2C3C=CC(C3=C(c3ccccc3)c3ccccc3)C2C(=O)N1Cc1ccccc1 (stereo not given)	7	6	0	4	63*	6
O=C1OC(/C(=C\Nc2cc(Cl)ccc2O)[N+](=O)[O-])c2ccccc21 (stereo not given)	-2	9	-26*	-4	-2	1
COc1ccc(/C=C2\SC(c3ccc(C)cc3)=NC2=O)cc1OC	-98	-58	u	-105	53*	-52
NS(=O)(=O)c1ccc(NC(=O)COC(=O)c2cn(-c3ccccc3)nc2-c2ccc(F)cc2)cc1	-1	9	-30*	-5	-2	2
COc1ccccc1/C=C/C=C1\Oc2c(ccc(O)c2CN(C)C)C1=O	-76	-6	u	42*	-43	53*
Nc1nnc(SCC(=O)Nc2ccc(S(=O)(=O)N3CCOCC3)cc2)s1	-5	7	0	1	-24	-3
O=C(O)c1ccccc1-c1c2cc(I)c(=O)c(I)c-2oc2c(I)c(O)c(I)cc12	21	49*	x	115*	x	110*
CC(=O)c1cn(C)c(=O)[nH]c1=O	-3	-11	4	3	1	-2
COc1ccc(OC)c(C(C)NC(C)=O)c1 (stereo not given)	-6	-2	0	4	-21	5
Cc1c(NS(=O)(=O)c2cc(C(=O)NCc3cccc(Cl)c3)ccc2Cl)c(=O)n(-c2ccccc2)n1C	1	x	x	x	x	x
Cc1c(NC(=O)c2c(O)c3ccccc3n(C)c2=O)c(=O)n(-c2ccccc2)n1C	-2	-4	-1	4	-6	4
CCCCC(=O)Nc1ccc(Cl)cn1	-3	6	0	4	-21	4
O=C(Cn1ncc2ccccc21)N1CCN(c2cccc(C(F)(F)F)c2)CC1	2	1	-2	8	2	5
Cc1cccc(N2CCN(C(=O)Cc3cn(C)c4ccccc34)CC2)c1C	0	18	0	44*	38	48*
CCOC(=O)/C(C#N)=C/c1cc2cc(C)c(C)cc2nc1Cl	-15	-9	-3	-11	-19	-4
Cc1ccc2nc(N3CCN(c4ccccc4)CC3)c(C=O)c(=O)n2c1	8	2	-1	11	6	5
Nc1ccc(S(N)(=O)=O)cc1N	-33	1	1	38	14	33*
O=C(/C=C/c1ccc(O)c(O)c1)OC(Cc1ccc(O)c(O)c1)C(=O)O (stereo not given)	2	2	-53*	28	x	20
COc1cccc(CNC(=O)c2cc(S(=O)(=O)N3CCCCC3)c[nH]2)c1	-5	-8	-1	-7	x	0
O=C(O)C1OC(Oc2cc3oc(-c4ccccc4)cc(=O)c3c(O)c2O)C(O)C(O)C1O (stereo not given)	9	12	-60*	13	-14	10
CCOc1cc(N2CCOCC2)c(OCC)cc1NC(=O)CSc1ncccn1	-4	2	1	-1	-5	-2
COc1ccccc1C1=NOC(C)(c2nnc(-c3cccc(Cl)c3)o2)C1 (stereo not given)	-1	3	1	-2	x	6
Oc1ccc(-c2csc(Nc3ccccn3)n2)cc1O	1	5	-32*	22	x	27
COc1ccc(C(C#N)=Cc2ccccc2OC)cc1	10	x	x	x	x	x
SMILES	eLon inh	GLD-1 TGE inh	MEX-5 binding	MCL1 BIM primary	EBV gp42 inh	BCLXL inh
COc1ccc(Cl)cc1NC(=O)CSc1nnc(-c2ccco2)o1	-6	2	1	3	x	1
CCOC(=O)N1CCN(C(=O)C[C@@H]2C[C@@]3(C(=O)OCC)CCC=C3N(Cc3ccco3)C2=O)CC1	2	x	x	x	x	x
Nc1ccc(Oc2ccccc2F)nc1	-19	32*	1	8	-3	14
Cc1ccc(C)c(N(C(=O)Cn2nnc(-c3cccs3)n2)C(C(=O)NC2CC2)c2ccc(C)o2)c1 (stereo not given)	-9	11	0	6	-5	2
COc1ccc(/C=C(\C#N)C(=O)NCCc2ccccc2)cc1OCc1ccccc1	-10	2	0	7	-8	1
Cc1ccc(C(=O)N2CCCCC2)cc1S(=O)(=O)N1CCCCCC1	-3	9	0	11	x	6
Cc1ccc(C(=O)Nc2nccs2)s1	-6	-1	-2	-6	x	0
CC(C)(O)C(=O)NNC(=S)NCc1ccco1	1	-2	-32*	6	-12	2
CN1CCN(C2=Nc3cc(Cl)ccc3Nc3ccccc32)CC1	-1	0	0	-1	5	2
CCC(=O)OC1(C)C(=O)C=C2C=C(c3ccc(C#N)cc3)OC=C2C1=O (stereo not given)	-8	14	-4	31	x	19
Cc1nn(C)c(C)c1CN(C)C(=O)C1c2ccccc2Oc2ccccc21	7	30	-47*	37	81*	31*
N#CC1(NC(=O)COC(=O)/C=C/c2ccc3ccccc3n2)CCCCC1	-6	0	0	-13	x	32*
CN(C)c1ccc(/C=C(\C#N)C(=O)NCc2ccco2)cc1	x	-46	-42*	-9	-27	-10
CCN(CC)CCN1CCn2c3c(c4cc(C)ccc42)CCCC31 (stereo not given)	8	10	-13	46*	1	36*
COC(=O)CCC(=O)OC1(C)C(=O)C2=CN(CCCOC(C)C)C(c3ccc(OC)cc3)=CC2=C(Br)C1=O (stereo not given)	6	26	u	45*	35	42*
